Compound activity deposited in PubChem by National Center for Advancing Translational Sciences (NCATS).
Pf growth 96h: P. falciparum growth inhibition at 96 hour, primary screen for plastid delayed-death inhibitors | P. falciparum luciferase reporter growth, 96 h | Potency, µM (doses to about 28.7 µM), most hits filed as inhibitors | 320,000 compounds, 6.9% hits | AID 504834
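Readout is luminescence from an integrated firefly luciferase in P. falciparum. Red cells, 2% hematocrit and 0.05% parasitemia final, were cultured with compound through two parasite generations (96 hours) at 37 C, 5% CO2.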
AMA1 RON2 block: disrupts binding of P. falciparum AMA1 to RON2; AlphaScreen AMA1-biotinylated RON2 peptide binding; Potency, µM (doses to about 58.2 µM), usual class: inhibitors; 360,000 compounds, 0.2% hits; AID 720542; also: nearly all actives have a fitted effect of over 45% in size
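AMA1 (3D7) with his tag at 25 nM final met compounds first, then biotinylated RON2 peptide at 25 nM; detection used donor plus acceptor beads, 10 µg/mL apiece, read by AlphaScreen after 30 min at room temperature.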
NS1 function inh: inhibitors of influenza NS1 protein function; Potency, µM (top dose mostly 46.1 µM); 270,000 compounds, 0.4% hits; calls by dose curve; also: actives are rising curves; nearly all actives have a fitted effect of over 50% in size
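Read-out: OD600 growth recovery of NS1-expressing budding yeast. Cells grown overnight at 30C in -URA glucose medium, washed, resuspended and diluted 1:100 in 2% galactose assay medium, pH 6.0. Same strain lacking NS1 served as positive control.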
Pf growth 48h: P. falciparum growth inhibition at 48 hours (one generation); P. falciparum luciferase growth in erythrocytes, 48 h; Potency, µM (highest dose often 28.7 µM), hits mostly inhibitors; 310,000 compounds, 5.9% hits; AID 504832
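Cell-based growth assay: transgenic P. falciparum expressing firefly luciferase, cultured in red cells within RPMI 1640 containing 0.5% w/v Albumax, 24 mM bicarbonate and gentamycin. A drop in luciferase activity indicates inhibition.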
HCV inhibitor: inhibitors of hepatitis C virus infection; Huh7.5.1 HCVcc-Cre infection, luciferase reporter, 44 h; Potency, µM (highest dose often 41.8 µM), most hits filed as inhibitors; 340,000 compounds, 3.4% hits; AID 651820
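Luciferase read-out (15 sec integration) after a 15 min room-temperature substrate step quantifies HCVcc-Cre infection. Cells, 1,000 per well, had compound added 4 h post-plating, then virus at ~0.5 moi, and were cultured 44 h.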
SARS PLpro yeast: inhibitors of SARS-CoV papain-like protease in yeast. S. cerevisiae expressing SARS-CoV PLpro, growth rescue. 330,000 compounds, 0.19% hits. Potency, µM (titrated, usually from 32.9 µM), hits mostly activators; calls by dose curve; also: nearly all actives have a fitted effect of over 55% in size
Hits are given with their value; 0 = inactive; ? = inconclusive; - = not tested or not shown; ! = not active in a repeat; [ ] = remark or other dose. Shown are actives, neighbours in structure and some others; about 12% of the full set was active somewhere. Unless noted, calls follow the shape of the dose curve; as a rule, active = well fitted curve in the direction sought with a large enough effect; inconclusive = small, poorly fitted or top-dose-only effect, or another doubt; inactive = no such curve, though single readings can be large; an effect the other way counts as inactive or inconclusive.

SMILES	Pf growth 96h	AMA1 RON2 block	NS1 function inh	Pf growth 48h	HCV inhibitor	SARS PLpro yeast
CCOC(=O)C1CCCN(C2=C(NS(=O)(=O)c3ccc(Br)cc3)C(=O)c3ccccc3C2=O)C1 (stereo unspecified)	2.94µM	12.6µM	0	5.22µM	?	?
OCCC1CN(Cc2ccon2)CCN1Cc1ccc(F)c(F)c1 (stereo unspecified)	0	0	0	0	0	0
CN(CC(=O)Nc1ccc(F)cc1)CC(=O)NC1CCCCC1	0	0	-	?	0	0
COc1cc(/C=C/C(=O)NC(=O)c2ccccc2O)ccc1OC(C)=O	9.28µM	0	0	0	0	0
O=C(Nc1cccs1)Nc1c(F)c(F)cc(F)c1F	4.65µM	0	0	?	0	0
Cc1cc(-c2n[nH]c(=S)n2/N=C/C(Cl)=C/c2ccccc2)n[nH]1	?	0	?	0	0	0
CN(C=[N+](C)C)c1cccc2c1C(=O)c1ccccc1C2=O	0	32µM	0	0	?	0
CCOC(=O)C1CCN(S(=O)(=O)c2ccc(Cl)cc2)CC1	0	0	0	0[0.00184 µM]	0	0
Cc1cc(Nc2ccc(Br)cc2)n2nc(C)nc2n1	?	0	0	2.3µM	0	0
CC(C)[C@H](CO)Nc1nc(Nc2ccc(Cl)c(C(=O)O)c2)c2ncn(C(C)C)c2n1	?	0	0	?	0	0
O=S(=O)(c1cccc(F)c1)N1CCN(c2nc(-c3cccnc3)nc3ccccc23)CC1	-	0	-	-	?	0
CNCC(=O)NC(CCCN=C(N)N)C(=O)NC(C(=O)NC(Cc1ccc(O)cc1)C(=O)NC(C(=O)NC(Cc1cnc[nH]1)C(=O)N1CCCC1C(=O)NC(C)C(=O)O)C(C)C)C(C)C (stereo unspecified)	0	-	-	0	-	-
COc1ccc(CCNC(=O)COC(=O)c2cc(S(=O)(=O)N3CCOCC3)ccc2C)cc1OC	-	0	-	-	0	0
Cc1ccc(OCC(=O)Nc2cc(S(=O)(=O)N3CCOCC3)ccc2Cl)c([N+](=O)[O-])n1	0	0	?	0	?	0
CCOc1ccc(CCNC(=O)CCc2nnc3ccc(N4CCOCC4)nn23)cc1	0	0	0	0	0	0
Cc1nnc(Sc2cc(C(=O)NCCCN(C)Cc3ccccc3)c3ccccc3n2)s1	2.1µM	0	0	?	0	0
CC1CN(CC(=O)Nc2cccc(C(=O)Nc3cccc(C(F)(F)F)c3)c2)CC(C)O1 (stereo unspecified)	0.15µM	0	0	-	?	0
COc1ccc(C)cc1Nc1n[n+](C)c(-c2ccc(O)cc2O)s1	?	0	0	?	0	0
COC(=O)C1=C(c2ccc(F)cc2OCc2ccccc2)C[C@@H]2CC[C@H]1N2C(=O)NCCCc1ccccc1	5.2µM	0	-	12µM	10µM	0
Cc1ccc(C)c(S(=O)(=O)N2CCCOC2CNC(=O)C(=O)NCCCn2ccnc2)c1 (stereo unspecified)	0	0	0	0	0	0
COc1cc(OC)c(N(C)C(=O)c2cc3c(s2)-c2ccccc2S(=O)(=O)C3)cc1Cl	-	0	-	-	22µM	-
NN=C(c1cccc([N+](=O)[O-])c1)c1cccc([N+](=O)[O-])c1	-	0	-	-	0	-
CCc1nn(CC(=O)N2CCN(c3ccc(OC)cc3)CC2)c(=O)c2cc3occc3n12	0	0	0	0	?	0
Cc1ccc(C)c(OCCC(=O)N2CCN(S(=O)(=O)c3ccc([N+](=O)[O-])cc3)CC2)c1	?	0	-	?	0	0[6.58 µM]
Cc1cc2sc3nc(=O)n(-c4ccccc4)c(=O)n3c2cc1C	0	0	0	0	0	0
SMILES	Pf growth 96h	AMA1 RON2 block	NS1 function inh	Pf growth 48h	HCV inhibitor	SARS PLpro yeast
O=C(Nc1ccccc1O)c1ccc2c(c1)C(=O)N(N1C(=O)c3ccccc3C1=O)C2=O	9.3µM	0	0	0	0	0
CCN(CC)CCC(c1ccc2c(c1)OCO2)c1c(OC)cc(OC)c2ccc(=O)oc12 (stereo unspecified)	?	0	0	?	0[8.37 µM]	0
NC(N)=N/N=C/c1c(Cl)cccc1Cl	3.7µM!	0	0	13µM	0	0
O=C(Nc1cccc(Cl)c1)c1ccc(-n2cncn2)c([N+](=O)[O-])c1	?	0	0	11.7µM	?	0
O=C(OCC(=O)N(C1CCCCC1)C1CCCCC1)c1ccc(O)cc1	?	0	0	8.28µM	0	0
Oc1ccc(C[C@H]2CNC(=S)N2CC2CCCN2C[C@H](Cc2ccc(O)cc2)N2C[C@H](Cc3ccc(O)cc3)N(CC3CCCCCC3)C2=S)cc1 (stereo partly specified)	-	0	-	-	?	-
CCOc1cc(CNCCO)cc(Br)c1OCc1ccccc1Cl	12µM	0	0	10µM	8.9µM	0
COc1cccc(C(C)(O)c2nc(/C=C/c3ccccc3)cs2)c1 (stereo unspecified)	-	0	-	-	-	-
Cc1cccc(C2c3[nH]c4ccccc4c3CCN2C(=O)c2noc3c2CCCC3)n1 (stereo unspecified)	13µM	?	0	?	?	0
Cc1sc2nc(C)n(/N=C/c3ccccc3)c(=O)c2c1C	-	0	0	0	0	0
c1ccc(CN2c3ccccc3-c3nc4ccccc4n3C2c2ccccn2)cc1 (stereo unspecified)	4.1µM	0	0	7.4µM	0	0
C=CCn1cc(/C=N\NC(=O)c2cc3c(ccc4ccccc43)o2)c2ccccc21	0	0	0	?	10µM	0
CCOc1ccccc1N(C)C(=O)CCS(=O)(=O)c1ccc2c(c1)NC(=O)CO2	0	0	0	0	?	0
c1cc(SC2CCCCC2)cc(-c2nc3cnccn3c2NC2CCCCC2)c1	-	0	-	-	?	0
CC1CC(C)CN(C(=O)Cn2cc(C=O)c3ccccc32)C1 (stereo unspecified)	0	0	-	0	0	0
CCC(=O)c1ccc(N2CCCCC2)c(F)c1	8.3µM	0	0	0	0	0
COc1cc(NC(=O)c2cccs2)c(C(=O)OCC(=O)c2cc(C)n(-c3ccc(F)cc3)c2C)cc1OC	2.62µM	0	0	0	0	0
CCCCCCCCCCCCCC(=O)OC(C)C	0	-	-	0	-	-
CC(C)c1nnc(NC(=O)CCS(=O)(=O)Cc2ccccc2)s1	0	0	0	0	0	0
CCOC(CN=c1nc(N(C)C)ss1)OCC	-	0	-	-	0	-
COc1ccc(NC(=O)c2cc(-c3ccc(C)c(C)c3O)n[nH]2)cc1Cl	?	0	0	?	2.51µM	0
CN(C)c1ccc(P(=O)(OCc2ccccc2)C(O)c2ccc(Cl)cc2)cc1 (stereo unspecified)	?	0	0	?	0	0
S=C(NCC1CCCO1)Nc1cccc2ccccc12 (stereo unspecified)	1.04µM	0	0	0	0	0
[Cu].[NH-][C@H](CC(=O)O)C(=O)O.[NH-][C@H](CC(=O)O)C(=O)O	-	-	0	-	-	-
COc1ccccc1Nc1nc2ccc(C)cc2n2cnnc12	0	0	0	0	6.31µM	0
COc1ccc2nc(C)cc(N/N=C/c3cccc(OC)c3O)c2c1	0	0	0	0.0928µM	?	0
Cc1ccc(-n2ncc(C(=O)N3CCN(C(=O)c4ccco4)CC3)c2C2CCN(C(=O)OC(C)(C)C)CC2)cc1C	0	0	0	4.7µM	0	0
